According to the supplement of paper PMC10681739:
The full ranking holds about 4,100 sequences; the median of “arbitrary fluorescence units” is about 780, and the highest 2% start at about 22,000. What follows is part of a selection rich in the highest values, with near analogues and random picks from the rest.

These sequences were tested against T1, ETS1 (UniProt P14921) (assay: ETS1 binding intensity (PBM fluorescence), ETS1 alone (arbitrary fluorescence units); higher = stronger binding). Conditions: ETS1 concentration 1 nM; RUNX1 concentration 0 nM.
T1 sequence: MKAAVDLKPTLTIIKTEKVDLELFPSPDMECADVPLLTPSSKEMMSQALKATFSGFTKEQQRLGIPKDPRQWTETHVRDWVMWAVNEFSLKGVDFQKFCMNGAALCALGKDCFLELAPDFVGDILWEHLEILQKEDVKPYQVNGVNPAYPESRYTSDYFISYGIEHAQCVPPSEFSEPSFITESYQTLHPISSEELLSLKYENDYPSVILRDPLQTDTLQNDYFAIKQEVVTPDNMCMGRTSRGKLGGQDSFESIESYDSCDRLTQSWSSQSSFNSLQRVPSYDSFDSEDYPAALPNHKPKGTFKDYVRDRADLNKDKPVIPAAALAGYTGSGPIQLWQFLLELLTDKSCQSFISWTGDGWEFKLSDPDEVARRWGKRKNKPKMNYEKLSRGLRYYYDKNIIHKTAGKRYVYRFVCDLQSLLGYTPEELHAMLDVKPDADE
Method: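 gcPBM on 36-bp genomic-derived probes (partner site mutated) containing one ETS1 site and no RUNX1 site. Recombinant human ETS1 (1 nM) was incubated alone or with RUNX1 (25 nM) and detected by anti-ETS1 antibody fluorescence. Values are medians over 4 replicate spots (not normalised). The probes sit in constant array flanks that are not printed.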

Sequence | ETS1 binding intensity
GCCCCGGAAGCTCCTTAAGGAGGACCGTGTGAGTTT | 1880
GCGAGAGGGAGGAAGTGACTCACCAACCCCAACAAA | 2690
GGCCTCGCGGCGTCTCTGCTGCTTCCGCCTTCCCGG | 854
GCTGCTTCCGGCCGCTGGTCGCAGGGCTGAGGGACT | 26400
CACGGTCTTTGCCGCTCAGCTTCCCGGAGTCCGCGC | 458
CCTCTGCCCAACCCCAATTTTCCCTTCCTCCGCCTT | 543
TGCGCTCGATTGTGAGCGGGGGCGGAAAGAGGCGCC | 471
GGTCCAGGAAGACGTCAAGGGCTTGGATTTGTAAAC | 437
AAACCAGAGGAAGTGGATTCCAACTACAAACCTCAC | 1830
GAGGGCTGCTTCCTGCTCTGTGGAGGCCGCTGAGGG | 6710
TTTCTGACTTCCTGTGTGCTTCAGAAACCCCAATGA | 25100
GTCCAACAGCAGCCAGGCAAGCACATCCTGCCCCAC | 1980
GACGGCCGCTTTTGGCGCGGGACTTCCTGCCTGGCC | 3070
CGGCCTCTTCCGGTCACCTGGCCCGTCGCTGTCCCG | 17300
CTTTTTGGTCTGCCAGGCACGGATTTCCGCCCACTC | 1270
GGGGCAGGAAGTGGAGGTTTGAAGTGCTTTAGAGTA | 7390
AGCTTCCGAGTCTGTTGTGGAGTGGGAACAGCGACT | 2510
CTTAGCGGAAGAGGCGTGACCCAGGCGTACCCCAGG | 1380
CGGGTTAAACAGCAGCCGCGCCCACACTTCCGGGGT | 2120
CGAGAACGGCGCCACTGAGGAACCGGAAACAAGCCA | 3230
GGGCCCCTCAGCCCGACCGCCTGACCGGAAGTGCAG | 5030
GAGAAACGTCAGGCATGGCCGGGCCACCAGGAAAAC | 347
GCAGGACTTCCTGTGTTGTGCTAACCCCAAATTACA | 22100
CTCAGCGGCAGCAAGCCCCACCCCGGAAGTCGGCTG | 1590
TACTCTAAAGCACTTCAAACCTCCACTTCCTGCCCC | 2240
CCGCCCACTTCCGTGTGGCCGCCGATTGGTCTTGCC | 7350
CCGGGCGCCACTTCCGGTCCCCGTGGACACGTGACC | 53800

Sequence | ETS1 binding intensity
AGGTACAACACCAGACGGTAGGCCAGGAAATCGCAG | 407
CCGTACTTCCGCTTTACTCAGATTTTGGACCTCGGG | 30200
GGACCGGAAGTAGGTTTCTACCCGAGCGCATTTTAC | 27600
CCGAGCGCACCAGCTCCCGCGCGTGGTTCCGCCGCT | 324
GCTTGTCTTCCGGTTTCGTCGCCGCCGTAGGCGCAC | 16700
GACTGCGCCGGACGCGCCAGCCCTGCGCGATGACGT | 678
CTCGGCCAGGAAGCACTGAGCCACTTCGGCATCGCA | 591
AGCAACCTACTACCCGGCGCCTGATTCACTTCCCTC | 391
GACTTCCTGTTGAAGATTGGCCTCTTCGGTAGCACA | 44600
TTTCGAGAAAACCGGAAGTGCGTGGACACGCCCCGC | 31500
TGAGGTGCTAAAGCACCAAGCACTTCCTGCTGTTAG | 3380
TGACAGACCCGGAAATAAGAGGAGACAACACACTTG | 4440
TGCTGCACCCCAGCCCCTTTCTCTTCCGGTTCTAGG | 1850
CGGGAGCGGCCGAAGTGACGACTTCCGGGATGCTCC | 7380
CCAGACCCGGCGGAACTACCGTGCCCTCAAGGCAGC | 477
CTCTGGGAGGCCGCCGCTTTCCACCGGAAAGAGGGT | 555
TAGGGGCTGAGGGTCCGGGCGGAAGTGGGGCAGGCG | 2500
CCGGGACCTCGGCTTGGGCTCACGGCCACTTCCGAC | 393
CGCCGAACTTCCGGCAGTAAATTCCGTGGATTCCCG | 27100
TGTTGCCACTGTTAGACTAGAGAGCATCCTGTTGTT | 851
CCGCTTCCGGCCTTCGCCCGGCTTAGCCGCGTCGCA | 34700
CCCAGAGCTTCCGATTGGCTCTTCTGAGGTGGCGGG | 1750
GTGTCCTGTGCTCTCCTCTGCGCCACTTCCCTGCCT | 623
TTCGCTCCCTGAATCGCGTCGCTTCCTGAGCCGCGC | 454
AAGGTCGAGGTCTCGGCTTCCCCGGAACTTTTTGCT | 295
GGGCCCACATCCGGCGCGCGCAACAGCAGCCTACTG | 25800
AACACTATTTCCTTTCTTGCTGCTCACATTTTAACA | 4990

Sequence | ETS1 binding intensity
TTCTGCTACATCCTGCCCACTCCCTGTGACTTCCAC | 9350
CACTTCCTCCTCGGGGGCCTCAGAAAATCACAGGGC | 13200
CGGCCGCCGTTTAGGGCGGCCCCGGAAGCGGGGCGC | 531
CACTTCCTGTCAAAGCCAGTTCCTTAGCCGCTTAGG | 45000
AGACCCTGTTGTCACATGGCAGGAAGTCTGCAGGTT | 1060
GTGATAAGAACGACAGGCCACTTCCCAAAGATCAAA | 531
TCCCCACACTTCCGGCCCCGCGCGCACAGCCGCACC | 25400
CTTTCTGTCGAGGTCAGGTTTCCTCTCCTTTATGAA | 437
AACATCCGGTTCCCGGTTCTGCCCCCTACCCCAGCT | 49100
AGAAGTGCAGTGGAGGAGGGCCGGAACGGTGACTAT | 393
GCAGCTTCCGCGGCCCCCGCCCGGCCTGCAGCGCCA | 2350
GGCGGGAGAGGAAGCCGGGCGGCCGAAGCTGCCTGT | 811
TGAACTCCGCCCAGCGCGATCCGGAAGCCTAGCGCC | 443
CTGCCTTTCCTGCTAGGGTACAAATCACAGCCTTAG | 1670
CTCCCACATCCGAAGCGGCGCAACTCACAACAGCCT | 1140
TCTCCCTGCCCGCGAGTCAAAGCCACTTCCTTTTCC | 917
ATGGATGGGGTTGCTTGCGTGAGGAAATACTTGATG | 524
TCAAGAAAACAGGAAACTCTCAAATCCAAGTTCTGA | 3280
GGCGGCTGTGAGCGCAAAACCCAAAACTTCCGATGG | 452
GTGACGTGGCTGTAGGTCTCATTTCCTGCACGGCCT | 2060
TTTCACTTCCGGCATGTTTTTCACCTACAGGGATAT | 35500
AGACGGGACCGGAAGCCGGGCCGTAGGCGGCCGGGC | 12100
GACAAGATTGCAGGTGGCAACCCCATCCGGTTTGTT | 1400
TGGTGCCAAACATCCGCTAGCCAGAGAAAAACCGAC | 6500
TTTTTTCCGCCTGTAGGGTCACATTGGGGTTGATTG | 2790
CAGCCAGCGCACCTCCTCCTCAGCTTCCTCTGGTGC | 620
